# From PMC7862700, “An all-to-all approach to the identification of sequence-specific readers for epigenetic DNA modifications on cytosine”
# How the values were obtained:
# Experiment in all cases: DAPPL (digital affinity profiling via proximity ligation, sequencing); 10 mM Tris-HCl pH 7.5, 50 mM NaCl, 1 mM DTT, 4% glycerol, room temperature, 30 min; GST-TFs on glutathione beads, 16-mer random dsDNA library, 0.1% formaldehyde crosslink after washing; high values mean tight binding
# Details in all cases: protein: recombinant; tags: N-terminal GST; dsDNA, one strand shown
# FEV = biological target: T1, FEV (Homo sapiens, UniProt Q99581 1-238)
# T1 sequence: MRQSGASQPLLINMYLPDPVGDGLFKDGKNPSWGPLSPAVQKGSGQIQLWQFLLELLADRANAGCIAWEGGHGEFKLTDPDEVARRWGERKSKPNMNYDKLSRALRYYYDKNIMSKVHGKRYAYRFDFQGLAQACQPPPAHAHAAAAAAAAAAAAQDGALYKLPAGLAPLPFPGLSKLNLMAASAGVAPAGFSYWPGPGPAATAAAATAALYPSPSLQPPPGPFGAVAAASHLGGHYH
# In short: (§1)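 Pools of DNA-barcoded human transcription factors, expressed in yeast as GST fusions on glutathione beads and combined with a tag-only sample, were incubated with 200 nmole of a 16-mer random double-stranded DNA library. Incubation took 30 min at room temperature in Tris/NaCl/DTT/glycerol buffer and was followed by washing, 0.1% formaldehyde crosslinking, proximity ligation (BsaI/T4 ligase, 1 h, 37 °C), PCR amplification and sequencing on an Illumina NextSeq500. Binding signal is the ratio of a hexamer's read frequency for a factor to its frequency for the tag-only sample.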
# ETV5 = ETV5 (Homo sapiens, UniProt P41161 1-510)
# In short: as §1
# SPIC = biological target: T2, SPIC (Homo sapiens, UniProt Q8N5J4 1-248)
# T2 sequence: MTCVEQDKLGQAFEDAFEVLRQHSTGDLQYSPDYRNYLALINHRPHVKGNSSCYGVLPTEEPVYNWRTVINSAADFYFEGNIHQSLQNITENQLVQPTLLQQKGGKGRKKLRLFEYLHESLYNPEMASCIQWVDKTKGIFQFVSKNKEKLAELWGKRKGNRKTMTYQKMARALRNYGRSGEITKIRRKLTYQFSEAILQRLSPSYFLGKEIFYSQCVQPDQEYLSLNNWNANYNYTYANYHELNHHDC
# In short: as §1
# ELF4 = ELF4 (Homo sapiens, UniProt Q99607 1-663)
# In short: as §1
# ELK4 = biological target: T3, ELK4 (Homo sapiens, UniProt P28324-2 1-405)
# T3 sequence: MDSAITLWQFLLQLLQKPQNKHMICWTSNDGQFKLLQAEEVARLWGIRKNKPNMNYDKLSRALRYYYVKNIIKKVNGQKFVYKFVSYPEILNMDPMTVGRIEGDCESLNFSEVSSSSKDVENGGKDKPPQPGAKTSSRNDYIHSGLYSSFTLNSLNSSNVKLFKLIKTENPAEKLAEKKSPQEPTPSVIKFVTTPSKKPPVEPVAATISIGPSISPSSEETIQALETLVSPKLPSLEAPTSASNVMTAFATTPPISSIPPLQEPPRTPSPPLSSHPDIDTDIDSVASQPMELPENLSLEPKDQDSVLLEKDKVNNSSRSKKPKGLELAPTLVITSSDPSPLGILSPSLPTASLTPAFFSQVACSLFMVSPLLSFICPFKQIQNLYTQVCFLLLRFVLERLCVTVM
# In short: as §1
# ETV2 = biological target: T4, ETV2 (Homo sapiens, UniProt O00321 1-342)
# T4 sequence: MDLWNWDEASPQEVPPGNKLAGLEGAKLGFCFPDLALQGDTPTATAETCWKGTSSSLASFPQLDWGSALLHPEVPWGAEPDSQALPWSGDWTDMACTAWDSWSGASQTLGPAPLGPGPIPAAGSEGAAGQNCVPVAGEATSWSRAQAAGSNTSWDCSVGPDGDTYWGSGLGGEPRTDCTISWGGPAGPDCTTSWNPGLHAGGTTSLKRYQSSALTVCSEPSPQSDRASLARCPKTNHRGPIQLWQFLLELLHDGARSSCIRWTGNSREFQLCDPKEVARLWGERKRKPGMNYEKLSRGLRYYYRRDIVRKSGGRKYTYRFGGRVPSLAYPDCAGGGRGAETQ
# In short: as §1
# ELF3 = biological target: T5, ELF3 (Homo sapiens, UniProt P78545 1-371)
# T5 sequence: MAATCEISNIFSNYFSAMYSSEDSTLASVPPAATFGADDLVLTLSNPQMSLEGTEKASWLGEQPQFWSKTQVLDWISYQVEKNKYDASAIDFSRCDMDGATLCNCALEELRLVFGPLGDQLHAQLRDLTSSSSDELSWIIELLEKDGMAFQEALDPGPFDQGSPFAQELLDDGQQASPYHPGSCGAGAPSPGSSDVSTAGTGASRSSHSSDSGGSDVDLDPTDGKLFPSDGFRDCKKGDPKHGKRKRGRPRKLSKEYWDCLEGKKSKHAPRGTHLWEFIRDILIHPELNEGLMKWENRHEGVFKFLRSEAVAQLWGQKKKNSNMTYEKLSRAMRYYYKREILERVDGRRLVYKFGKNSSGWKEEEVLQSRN
# In short: as §1
# ETV1 = ETV1 (Homo sapiens, UniProt P50549 1-477)
# In short: as §1
# ETV1, sequence (P50549 whole entry): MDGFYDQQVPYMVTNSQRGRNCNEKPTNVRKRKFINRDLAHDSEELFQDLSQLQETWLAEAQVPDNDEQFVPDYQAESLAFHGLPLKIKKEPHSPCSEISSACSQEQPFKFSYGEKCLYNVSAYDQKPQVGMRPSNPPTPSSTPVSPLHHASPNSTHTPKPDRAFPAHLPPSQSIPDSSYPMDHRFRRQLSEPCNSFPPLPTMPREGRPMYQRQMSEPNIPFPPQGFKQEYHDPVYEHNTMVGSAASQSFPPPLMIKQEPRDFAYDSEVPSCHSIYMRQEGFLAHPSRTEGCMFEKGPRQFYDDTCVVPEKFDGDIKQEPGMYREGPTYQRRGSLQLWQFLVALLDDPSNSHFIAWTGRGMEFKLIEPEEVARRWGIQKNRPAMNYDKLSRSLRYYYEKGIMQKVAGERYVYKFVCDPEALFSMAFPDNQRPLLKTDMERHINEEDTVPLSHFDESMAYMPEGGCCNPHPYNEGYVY
# ELF4, sequence (Q99607 whole entry): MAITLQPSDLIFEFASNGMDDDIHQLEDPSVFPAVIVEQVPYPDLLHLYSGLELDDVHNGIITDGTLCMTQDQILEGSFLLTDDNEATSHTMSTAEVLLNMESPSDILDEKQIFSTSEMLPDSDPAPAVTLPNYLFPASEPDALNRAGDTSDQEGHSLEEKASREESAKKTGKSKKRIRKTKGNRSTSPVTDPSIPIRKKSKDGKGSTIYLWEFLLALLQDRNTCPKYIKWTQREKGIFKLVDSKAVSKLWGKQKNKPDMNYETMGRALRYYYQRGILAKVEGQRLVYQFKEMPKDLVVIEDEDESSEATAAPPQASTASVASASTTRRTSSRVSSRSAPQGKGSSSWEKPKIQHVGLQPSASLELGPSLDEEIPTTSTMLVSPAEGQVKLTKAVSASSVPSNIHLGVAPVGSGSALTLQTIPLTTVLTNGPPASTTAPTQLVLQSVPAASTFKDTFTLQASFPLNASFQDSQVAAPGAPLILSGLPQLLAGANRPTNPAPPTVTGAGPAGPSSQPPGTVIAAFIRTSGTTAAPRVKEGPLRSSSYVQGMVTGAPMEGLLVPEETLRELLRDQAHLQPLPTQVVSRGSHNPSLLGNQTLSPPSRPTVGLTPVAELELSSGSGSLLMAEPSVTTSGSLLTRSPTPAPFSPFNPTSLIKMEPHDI
# ETV5, sequence (P41161 whole entry): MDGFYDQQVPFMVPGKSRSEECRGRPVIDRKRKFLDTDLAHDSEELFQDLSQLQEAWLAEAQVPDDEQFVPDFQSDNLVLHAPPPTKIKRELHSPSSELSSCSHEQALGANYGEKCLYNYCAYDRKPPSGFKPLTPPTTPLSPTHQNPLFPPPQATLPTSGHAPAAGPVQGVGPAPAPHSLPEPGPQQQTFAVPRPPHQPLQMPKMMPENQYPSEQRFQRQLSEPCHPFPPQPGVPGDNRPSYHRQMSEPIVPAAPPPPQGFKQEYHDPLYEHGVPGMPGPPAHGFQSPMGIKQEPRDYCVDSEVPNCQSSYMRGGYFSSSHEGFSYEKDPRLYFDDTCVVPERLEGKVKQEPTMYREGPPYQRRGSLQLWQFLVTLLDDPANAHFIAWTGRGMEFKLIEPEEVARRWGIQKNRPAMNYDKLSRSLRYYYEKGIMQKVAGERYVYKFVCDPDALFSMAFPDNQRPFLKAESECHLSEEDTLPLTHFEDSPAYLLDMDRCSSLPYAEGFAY
Sequence,binding signal (FEV),binding signal (ETV5),binding signal (SPIC),binding signal (ELF4),binding signal (ELK4),binding signal (ETV2),binding signal (ELF3),binding signal (ETV1)
CTGTTG,"1.06 fold enrichment (6-mer frequency, TF over GST control)","1.03 fold enrichment (6-mer frequency, TF over GST control)","1.12 fold enrichment (6-mer frequency, TF over GST control)","1.17 fold enrichment (6-mer frequency, TF over GST control)","1.1 fold enrichment (6-mer frequency, TF over GST control)","1.13 fold enrichment (6-mer frequency, TF over GST control)","1.03 fold enrichment (6-mer frequency, TF over GST control)","1.09 fold enrichment (6-mer frequency, TF over GST control)"
GGAAGT,"3.88 fold enrichment (6-mer frequency, TF over GST control)","3.34 fold enrichment (6-mer frequency, TF over GST control)","3.41 fold enrichment (6-mer frequency, TF over GST control)","2.72 fold enrichment (6-mer frequency, TF over GST control)","2.27 fold enrichment (6-mer frequency, TF over GST control)","2.85 fold enrichment (6-mer frequency, TF over GST control)","3.25 fold enrichment (6-mer frequency, TF over GST control)","3.33 fold enrichment (6-mer frequency, TF over GST control)"
CATCAC,"1.16 fold enrichment (6-mer frequency, TF over GST control)","1.13 fold enrichment (6-mer frequency, TF over GST control)","1.26 fold enrichment (6-mer frequency, TF over GST control)","1.12 fold enrichment (6-mer frequency, TF over GST control)","1.29 fold enrichment (6-mer frequency, TF over GST control)","1.11 fold enrichment (6-mer frequency, TF over GST control)","1.14 fold enrichment (6-mer frequency, TF over GST control)","1.1 fold enrichment (6-mer frequency, TF over GST control)"
CAAACC,"1.18 fold enrichment (6-mer frequency, TF over GST control)","1.05 fold enrichment (6-mer frequency, TF over GST control)","1.06 fold enrichment (6-mer frequency, TF over GST control)","1.2 fold enrichment (6-mer frequency, TF over GST control)","1.05 fold enrichment (6-mer frequency, TF over GST control)","1.12 fold enrichment (6-mer frequency, TF over GST control)","1.15 fold enrichment (6-mer frequency, TF over GST control)","1.18 fold enrichment (6-mer frequency, TF over GST control)"
GTTGCA,"1.11 fold enrichment (6-mer frequency, TF over GST control)","1.16 fold enrichment (6-mer frequency, TF over GST control)","1.11 fold enrichment (6-mer frequency, TF over GST control)","1.15 fold enrichment (6-mer frequency, TF over GST control)","1.06 fold enrichment (6-mer frequency, TF over GST control)","1.06 fold enrichment (6-mer frequency, TF over GST control)","1.1 fold enrichment (6-mer frequency, TF over GST control)","1.19 fold enrichment (6-mer frequency, TF over GST control)"
CCCAAC,"1.17 fold enrichment (6-mer frequency, TF over GST control)","1.11 fold enrichment (6-mer frequency, TF over GST control)","1.17 fold enrichment (6-mer frequency, TF over GST control)","1.22 fold enrichment (6-mer frequency, TF over GST control)","1.18 fold enrichment (6-mer frequency, TF over GST control)","1.03 fold enrichment (6-mer frequency, TF over GST control)","1.17 fold enrichment (6-mer frequency, TF over GST control)","1.13 fold enrichment (6-mer frequency, TF over GST control)"
AAGTGG,"1.23 fold enrichment (6-mer frequency, TF over GST control)","1.17 fold enrichment (6-mer frequency, TF over GST control)","1.43 fold enrichment (6-mer frequency, TF over GST control)","1.12 fold enrichment (6-mer frequency, TF over GST control)","1.13 fold enrichment (6-mer frequency, TF over GST control)","1.02 fold enrichment (6-mer frequency, TF over GST control)","1.19 fold enrichment (6-mer frequency, TF over GST control)","1.2 fold enrichment (6-mer frequency, TF over GST control)"
ACACCC,"1.08 fold enrichment (6-mer frequency, TF over GST control)","1.08 fold enrichment (6-mer frequency, TF over GST control)","1.19 fold enrichment (6-mer frequency, TF over GST control)","1.07 fold enrichment (6-mer frequency, TF over GST control)","1.05 fold enrichment (6-mer frequency, TF over GST control)","1.07 fold enrichment (6-mer frequency, TF over GST control)","1.01 fold enrichment (6-mer frequency, TF over GST control)","1.14 fold enrichment (6-mer frequency, TF over GST control)"
CTGCAC,"1.22 fold enrichment (6-mer frequency, TF over GST control)","1.17 fold enrichment (6-mer frequency, TF over GST control)","1.32 fold enrichment (6-mer frequency, TF over GST control)","1.2 fold enrichment (6-mer frequency, TF over GST control)","1.29 fold enrichment (6-mer frequency, TF over GST control)","1.24 fold enrichment (6-mer frequency, TF over GST control)","1.31 fold enrichment (6-mer frequency, TF over GST control)","1.13 fold enrichment (6-mer frequency, TF over GST control)"
CGCCCC,"1.21 fold enrichment (6-mer frequency, TF over GST control)","1.23 fold enrichment (6-mer frequency, TF over GST control)","1.24 fold enrichment (6-mer frequency, TF over GST control)","1.28 fold enrichment (6-mer frequency, TF over GST control)","1.06 fold enrichment (6-mer frequency, TF over GST control)","1.02 fold enrichment (6-mer frequency, TF over GST control)","1.09 fold enrichment (6-mer frequency, TF over GST control)","1.25 fold enrichment (6-mer frequency, TF over GST control)"
ACCGGA,"6.19 fold enrichment (6-mer frequency, TF over GST control)","3.33 fold enrichment (6-mer frequency, TF over GST control)","2.63 fold enrichment (6-mer frequency, TF over GST control)","2.78 fold enrichment (6-mer frequency, TF over GST control)","2.4 fold enrichment (6-mer frequency, TF over GST control)","3.02 fold enrichment (6-mer frequency, TF over GST control)","3.15 fold enrichment (6-mer frequency, TF over GST control)","3.45 fold enrichment (6-mer frequency, TF over GST control)"
GACATC,"1.73 fold enrichment (6-mer frequency, TF over GST control)","1.3 fold enrichment (6-mer frequency, TF over GST control)","1.26 fold enrichment (6-mer frequency, TF over GST control)","1.26 fold enrichment (6-mer frequency, TF over GST control)","1.34 fold enrichment (6-mer frequency, TF over GST control)","1.31 fold enrichment (6-mer frequency, TF over GST control)","1.23 fold enrichment (6-mer frequency, TF over GST control)","1.33 fold enrichment (6-mer frequency, TF over GST control)"
CCAACG,"1.14 fold enrichment (6-mer frequency, TF over GST control)","1.06 fold enrichment (6-mer frequency, TF over GST control)","1.11 fold enrichment (6-mer frequency, TF over GST control)","1.21 fold enrichment (6-mer frequency, TF over GST control)","1.12 fold enrichment (6-mer frequency, TF over GST control)","1.14 fold enrichment (6-mer frequency, TF over GST control)","1.17 fold enrichment (6-mer frequency, TF over GST control)","1.11 fold enrichment (6-mer frequency, TF over GST control)"
CATCCG,"2.77 fold enrichment (6-mer frequency, TF over GST control)","2.19 fold enrichment (6-mer frequency, TF over GST control)","2.11 fold enrichment (6-mer frequency, TF over GST control)","1.82 fold enrichment (6-mer frequency, TF over GST control)","1.71 fold enrichment (6-mer frequency, TF over GST control)","2.11 fold enrichment (6-mer frequency, TF over GST control)","1.9 fold enrichment (6-mer frequency, TF over GST control)","2.19 fold enrichment (6-mer frequency, TF over GST control)"
CGGTTC,"1.42 fold enrichment (6-mer frequency, TF over GST control)","1.31 fold enrichment (6-mer frequency, TF over GST control)","1.2 fold enrichment (6-mer frequency, TF over GST control)","1.19 fold enrichment (6-mer frequency, TF over GST control)","1.29 fold enrichment (6-mer frequency, TF over GST control)","1.39 fold enrichment (6-mer frequency, TF over GST control)","1.33 fold enrichment (6-mer frequency, TF over GST control)","1.39 fold enrichment (6-mer frequency, TF over GST control)"
